Compounds without any hit were thinned out: in the full panel of roughly 83,000, 20% have a hit.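 Treatment: one concentration, 48 hours, 96-well format. Scoring: percent growth, with anything below 10 considered active.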 Values without a mark were called inactive. Activity calls are given as the source filed them.

In the test the test system is HL-60(TB) leukemia. The experiment in a line: NCI-60 one-dose screen, 48 h (100 = growth as untreated, 0 = no growth, -100 = all killed). The following applies: 10 µM unless noted.
With `COc1ccc(/C=C/C(=O)c2c(O)c(C)c(O)c3c2OC2=CC(O)=C(C(C)=O)C(=O)[C@]23C)cc1`, the growth is -34.6% (active).

For the compound `COc1ccc(C(C)=O)cc1S(N)(=O)=O`, the growth is 74.7%.

In the case of `O=C(NC(Cc1ccccc1)C(=O)CCl)OCc1ccccc1` (stereo unspecified), the growth was 39.8%.

On to `CCCCCN(CCCCC)CCC[C@@H](C)[C@H]1CC[C@H]2[C@@H]3[C@H](OCCCN)C[C@@H]4C[C@H](OCCCN)CC[C@]4(C)[C@H]3C[C@H](OCCCN)[C@]12C`, for which the growth is -16.8% (active).

Consider `N#Cc1c(-c2ccccc2)cc(-c2ccccc2)n(CCCC(=O)NO)c1=O`, for which the growth was 10.2%.

For the compound `COc1ccc(CCN2C(=O)CCSC2=S)cc1`, the growth is 72.3%.
